# Luciferase inh: Photinus pyralis luciferase inhibition; P08659; actives 2.5% (n = 76,000); purified P. pyralis luciferase, luminescence, biochemical; Potency, µM (doses to about 115 µM), actives largely listed as inhibitors; also: % is scaled to controls: 0 for no effect and ±100 for the full control effect; nearly all actives have a fitted effect of over 65% in size
#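 Luminescence read by CCD imaging after purified firefly luciferase (10nM final) was added to substrate buffer holding 10uM D-luciferin and 10uM ATP, pH 7.5, pre-dosed with compound.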
# HEK293 tox: kills HEK 293 cells; Potency, µM (series often up to 115 µM), for the others: at the top dose activity change, negative = cytotoxicity, usual class: inhibitors; actives 6.6% (n = 94,000); HEK 293 viability, ATP luminescence (CellTiter-Glo), 48-72 h; AID 1345083; also: % is scaled to controls: 0 for no effect and ±100 for the full control effect; nearly all actives have a fitted effect of over 60% in size
#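 HEK 293 cells seeded at 250 cells/well were exposed to compound for 48 or 72 hr at 37 degree Celsius. Viability taken as ATP content by CellTiter-Glo luminescence.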
# 3T3 cytotox: cytotoxic compounds in NIH 3T3 cells; AID 1345082; actives 4.3% (n = 94,000); NIH 3T3 viability, CellTiter-Glo ATP luminescence, 48-72 h; Potency, µM (titrated, usually from 96.7 µM), inactives show top-dose activity change, negative = cytotoxicity, usual class: inhibitors; also: % is scaled to controls: 0 for no effect and ±100 for the full control effect; nearly all actives have a fitted effect of over 55% in size
#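 Cells were seeded at 400 per well, treated with pin-transferred compound, and kept 48 or 72 hr at 37 °C before CellTiter-Glo addition and luminescence imaging of cellular ATP.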
# NPR1 antag: antagonists of human natriuretic peptide receptor Npr1; HEK293 hNpr1 GloSensor cGMP, ANP-stimulated luminescence; AID 1347048; P16066; Potency, µM (series often up to 46.3 µM), for inactives: at the highest dose activity change, negative = inhibition, actives largely listed as inhibitors; actives 1.6% (n = 76,000); calls by dose curve; also: % is scaled to controls: 0 for no effect and ±100 for the full control effect; nearly all actives have a fitted effect of over 60% in size
# Target sequence (P16066 whole entry, looked up): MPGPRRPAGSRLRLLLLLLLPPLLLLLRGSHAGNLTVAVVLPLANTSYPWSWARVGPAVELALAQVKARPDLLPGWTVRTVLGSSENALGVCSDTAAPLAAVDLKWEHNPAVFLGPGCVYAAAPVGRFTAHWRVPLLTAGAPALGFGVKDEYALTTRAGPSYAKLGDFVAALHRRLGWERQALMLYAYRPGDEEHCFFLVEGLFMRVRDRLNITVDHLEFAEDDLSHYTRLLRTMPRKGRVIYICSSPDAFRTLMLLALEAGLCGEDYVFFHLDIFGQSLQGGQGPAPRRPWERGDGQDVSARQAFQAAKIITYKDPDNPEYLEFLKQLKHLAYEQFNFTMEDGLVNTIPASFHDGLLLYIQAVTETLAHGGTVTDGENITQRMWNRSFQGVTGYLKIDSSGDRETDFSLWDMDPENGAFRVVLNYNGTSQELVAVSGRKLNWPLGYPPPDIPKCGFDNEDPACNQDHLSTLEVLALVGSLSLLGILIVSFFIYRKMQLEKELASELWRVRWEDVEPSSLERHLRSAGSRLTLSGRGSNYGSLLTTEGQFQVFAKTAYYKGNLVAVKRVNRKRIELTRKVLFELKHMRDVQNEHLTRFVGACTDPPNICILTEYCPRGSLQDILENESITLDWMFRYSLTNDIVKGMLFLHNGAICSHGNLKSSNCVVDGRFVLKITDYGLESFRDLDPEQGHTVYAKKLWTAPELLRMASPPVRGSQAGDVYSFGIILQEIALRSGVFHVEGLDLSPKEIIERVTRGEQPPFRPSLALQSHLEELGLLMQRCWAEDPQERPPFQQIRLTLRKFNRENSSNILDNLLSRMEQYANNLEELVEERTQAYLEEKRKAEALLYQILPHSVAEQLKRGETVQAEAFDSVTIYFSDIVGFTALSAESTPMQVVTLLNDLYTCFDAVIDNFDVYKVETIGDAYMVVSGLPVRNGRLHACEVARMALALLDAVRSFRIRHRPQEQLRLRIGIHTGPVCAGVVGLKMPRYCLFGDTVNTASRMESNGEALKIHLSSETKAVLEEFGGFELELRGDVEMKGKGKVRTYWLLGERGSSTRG
#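 Compound pre-incubated 30 min at room temperature on GloSensor-loaded HEK293 cells stably carrying hNpr1 and the pGS-40F cGMP biosensor. Stimulation uses hNppA at 0.1 nM final; luminescence is taken at baseline and 20 min post-agonist.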
# NPR1 antag cnf: hNpr1 antagonism, confirmation assay; shares compounds with NPR1 antag; HEK293 hNpr1 cGMP GloSensor luminescence, ANP-stimulated; Potency, µM (highest dose often 57.6 µM), for the others: at the highest dose activity change, negative = inhibition, hits mostly inhibitors; actives 76% (n = 1,400); calls by dose curve; also: nearly all actives have a fitted effect of over 70% in size
# NPR2 antag: selectivity test of Npr1 antagonists against human Npr2; shares compounds with NPR1 antag; HEK293 hNpr2 GloSensor cGMP luminescence, CNP-stimulated; Potency, µM (titrated, usually from 57.6 µM), inactives show at the top dose activity change, negative = inhibition, actives largely listed as inhibitors; actives 67% (n = 1,400); AID 1347046; calls by dose curve; also: nearly all actives have a fitted effect of over 70% in size
# FLuc inh counter: inhibits firefly luciferase, false Npr1 antagonist flag; shares compounds with NPR1 antag; purified FLuc enzyme, luminescence, Km substrate; actives 0.7% (n = 1,400); Potency, µM (top dose mostly 57.6 µM), for inactives: at the top dose activity change, negative = inhibition, actives largely listed as inhibitors; also: 0% is about no effect
# GloSensor ctrl: reduces cGMP signal in GloSensor control cells. actives 69% (n = 1,400). Potency, µM (titrated, usually from 57.6 µM), for the others: at the highest dose activity change, negative = inhibition, most hits filed as inhibitors. shares compounds with NPR1 antag. AID 1347051. HEK293 GloSensor cGMP, SNP-stimulated, luminescence; calls by dose curve; also: % is scaled to controls: 0 for no effect and ±100 for the full control effect; nearly all actives have a fitted effect of over 70% in size
# Active calls of the source: *; i = inactive; ? = inconclusive; nt = not tested or not shown; [ ] = another dose, or the depositor's remark. This is a sample that favours compounds with a hit; in the whole collection about 11% have one here. Unless noted, calls follow the shape of the dose curve; as a rule, active = well fitted curve in the direction sought with a large enough effect; inconclusive = small, poorly fitted or top-dose-only effect, or another doubt; inactive = no such curve, though single readings can be large; an effect the other way counts as inactive or inconclusive. Potency is read from the fitted curve at half-maximal effect.
SMILES,Luciferase inh,HEK293 tox,3T3 cytotox,NPR1 antag,NPR1 antag cnf,NPR2 antag,FLuc inh counter,GloSensor ctrl
COc1ccc(-c2noc(CC3CCN(C(=O)Cc4ccc(OC)c(Cl)c4)CC3)n2)cc1,i,?,?,13µM*,24µM*,24µM*,0%,17µM*
COc1nccc(N2CCC(CC(=O)NCc3ccccc3F)CC2)n1,i,?,?,?,?,?,3%,?
Cc1c(C(=O)N(C)Cc2cc(-c3cccnc3)no2)oc2c(F)cccc12,i,?,?,?,?,-24%,6%,0%
COc1ccc(CC(=O)NC2CCN(c3cc(-c4ccc(F)cc4)[nH]n3)CC2)cc1OC,i,?,?,11µM*,22µM*,19µM*,-1%,22µM*
Nc1nc(NCc2ccc(Cl)cc2Cl)cc(C2CC(O)C2)n1 (stereo not drawn),i,?,?,7.1µM*,11µM*,19µM*,4%,9.7µM*
C[C@@H]1C(=O)O[C@H]2[C@H]1CC[C@@]1(C)Cc3sc(NC(=O)NC4CCCCC4)nc3[C@@H](C)[C@H]21,?,?,-25%[138 µM],-12%[70.6 µM],nt,nt,nt,nt
O=C(c1ccc(F)c(Cl)c1)N1CCC(n2cc(-c3nc(-c4ccccc4)no3)nn2)CC1,i,?,?,13µM*,24µM*,22µM*,-20%,22µM*
CCc1cc(CNC(=O)C2CCN(c3nc(-c4ccccc4)nc4c3CCC4)CC2)on1,i,?,?,-6%,nt,nt,nt,nt
CN(C(=O)c1ccc2c(c1)NC(C)(COc1cccnc1)CO2)c1ccccc1 (stereo not drawn),i,?,-37%[138 µM],3.2µM*,3.5µM*,5µM*,-3%[86.2 µM],3.1µM*
CC(=O)N1CCN(c2nc3c(s2)CC(C(=O)Nc2cc(F)cc(F)c2)CC3)CC1 (stereo not drawn),i,10µM*,?,10µM*,17µM*,19µM*,44%,11µM*
Cc1ccc(C)c(-c2cc3c(=O)n(CCNC(=O)c4ccccc4)ccn3n2)c1,i,?,?,-13%,nt,nt,nt,nt
COc1ccccc1-c1cc(C(=O)NCc2cccnc2)nc2c1cnn2C,nt,-11%,-23%,nt,nt,nt,nt,nt
CN(C)C(=O)c1cccnc1OC1CCN(C(=O)c2ccccc2)C1 (stereo not drawn),i,-4%,-6%,7%,nt,nt,nt,nt
CC(=O)N1CC(CO)C2(CCN(C3CCOCC3)CC2)C1 (stereo not drawn),i,-7%,-19%,4%,nt,nt,nt,nt
CCN(CC)C(=O)N1CC[C@H](c2nc(C)no2)[C@H](NC(=O)COC)C1,nt,i,-5%,nt,nt,nt,nt,nt
COc1ccc(C(=O)Nc2ccc(-c3nnc4n3CCCC4)cc2)cc1F,i,13%,1%,0%,nt,nt,nt,nt
O=C1Nc2ccc(-c3cccc(C(F)(F)F)c3)cc2C(=O)N2C[C@H](O)C[C@@H]12,i,?,?,4%[70.6 µM],nt,nt,nt,nt
CC(C)c1nc(-c2ccc(OC3CCN(C(=O)c4cc(F)ccc4F)C3)cc2)no1 (stereo not drawn),i,20µM*,?,11µM*,11µM*,14µM*,1%,11µM*
O=C(CN1C(=O)NC(c2ccc(Cl)cc2)C2=C1COC2=O)Nc1ccc2c(c1)OCO2 (stereo not drawn),i,?,?,-10%,nt,nt,nt,nt

# Source: PubChem
